The full ranking holds about 68,000 sequences; the median of “fluorescence intensity (a.u.)” is about 9,100, and the highest 2% start at about 16,000. The full list was thinned out, with the highest values kept by preference.
What follows are sequences tested against OsWRKY34 (Oryza sativa, UniProt Q0JBA9 1-250) (assay: protein-binding microarray (RPBM); PBS, 2% BSA, 51.3 ng/ul salmon testes DNA, 50 uM zinc acetate, 200 nM TF, 25 C, 1 h; high values mean tight binding). Settings: protein: recombinant; tags: N-terminal polyhistidine and DsRed monomer fusion (pET32a); label: CyDye5-dUTP incorporated in the synthesized complementary strand; 3' TTTTT single-stranded linker to array surface; dsDNA, one strand shown.
Chain of OsWRKY34 (Q0JBA9 entry or part of it): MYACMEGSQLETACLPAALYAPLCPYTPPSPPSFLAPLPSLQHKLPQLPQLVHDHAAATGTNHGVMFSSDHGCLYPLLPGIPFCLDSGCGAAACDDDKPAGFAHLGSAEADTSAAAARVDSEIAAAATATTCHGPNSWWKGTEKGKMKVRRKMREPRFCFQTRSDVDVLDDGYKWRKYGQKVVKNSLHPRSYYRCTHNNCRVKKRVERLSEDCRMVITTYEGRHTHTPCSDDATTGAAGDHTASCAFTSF
In short: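 Binding signal is defined as the fluorescence intensity of each feature in arbitrary units, read on an Axon 4000B scanner. Transcription factors with N-terminal polyhistidine and DsRed fusions came from E. coli BL21-CodonPlus and were purified on Ni–NTA. They were incubated at 200 nM for 1 h at 25 °C on a custom Agilent array that had been made double-stranded with Cy5-dUTP, with 50 µM zinc acetate present, and the array was washed.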
For “CACGATGATTGTTGCTGCACCATAGTCTCCATGTGTGTACCGGAGTCACCTAGTGCAG”, the binding signal was 8410 fluorescence intensity (a.u.).
With “CACCATCCCAAAATATTTGACGCCGTTGACTTTTTTAAAACGGAGTCACCTAGTGCAG” the binding signal was 14000 fluorescence intensity (a.u.).
“GCGGTGCAGGGCGGTGGCGGCGGCGGGTGGGGCGGTGGCGCGGAGTCACCTAGTGCAG” was tested, and the binding signal was 20900 fluorescence intensity (a.u.).
In the case of “GTCTCACTCTCCCAATCCGCCTCGGCCCGAGCGCGCGCGCCGGAGTCACCTAGTGCAG”, the binding signal was 9530 fluorescence intensity (a.u.).
“GGGGTGACATTTCAATTGTTTTTCTCTTATATTTGTAATCCGGAGTCACCTAGTGCAG” was tested, and the binding signal was 20100 fluorescence intensity (a.u.).
In the case of “TACCGATGGGGCTCTTATACTCCAACTCTTGCCCTGTTTACGGAGTCACCTAGTGCAG”, the binding signal was 9020 fluorescence intensity (a.u.).
For “TCTTCTCACTCTAATCAAATCTCTCTCTCTCTCTCTCTCTCGGAGTCACCTAGTGCAG”, the binding signal was 8280 fluorescence intensity (a.u.).
“CATTTAAATCGCCATCACTCCGCGCGCTCTCCCATCCATCCGGAGTCACCTAGTGCAG” was tested, and the binding signal was 8870 fluorescence intensity (a.u.).
For “GCACTTATCGTTTATTTTCTTATAATTTATTTTATCATTGCGGAGTCACCTAGTGCAG”, the binding signal was 8830 fluorescence intensity (a.u.).
With “GAAATGAGGGGTGGGATTGGGATTGGGATTGGAAAATGAACGGAGTCACCTAGTGCAG” the binding signal was 11800 fluorescence intensity (a.u.).
With “GACGCCGTTGACTTTTTGACCAACGTTTGACCTTTCGTCTCGGAGTCACCTAGTGCAG” the binding signal was 31400 fluorescence intensity (a.u.).
“ATATGTCTGACTTGTACTTTTATGTTATTTTTCCTCTAATCGGAGTCACCTAGTGCAG” was tested, and the binding signal was 13900 fluorescence intensity (a.u.).
In the case of “CACACCTAGGCCGCCTTTTTCAACCGGGGAGCACACCTTTCGGAGTCACCTAGTGCAG”, the binding signal was 10400 fluorescence intensity (a.u.).
With “AGCCTGGAAGCCCATTCAGCGGCGGGGTTGGGGCGGCAGGCGGAGTCACCTAGTGCAG” the binding signal was 10200 fluorescence intensity (a.u.).
For “CCTTCGCTCGCCACGTGGCAGCCGCTAGTCCTTATCGCCGCGGAGTCACCTAGTGCAG”, the binding signal was 10300 fluorescence intensity (a.u.).
In the case of “TCTTTCCTGTTTCCGCTTGGTTTTCCGGTGTTTATTTTGTCGGAGTCACCTAGTGCAG”, the binding signal was 14200 fluorescence intensity (a.u.).
“TGACGCCGTTGGTTTTTTTAAACATGTTTGACCATTCGTCCGGAGTCACCTAGTGCAG” was tested, and the binding signal was 8990 fluorescence intensity (a.u.).
“GCATCGACCGCGCGCGTATACGTTAACGCTCACCTTTGTTCGGAGTCACCTAGTGCAG” was tested, and the binding signal was 9420 fluorescence intensity (a.u.).
For “AAAATCTGTCATCGTCGTATCATGCATGTCGAATGTTTTGCGGAGTCACCTAGTGCAG”, the binding signal was 8380 fluorescence intensity (a.u.).
“AATAGCCTCGTCCCTGTAAACTCCCAATCCCTTTTTAAAACGGAGTCACCTAGTGCAG” was tested, and the binding signal was 8420 fluorescence intensity (a.u.).
For “TGACACCGTTGACTTTTCGACCAATGTTTGACCATTCGTTCGGAGTCACCTAGTGCAG”, the binding signal was 24400 fluorescence intensity (a.u.).
“AGTTTTTTCCTTTTAATCTCCGACTTCACCGGGTTTTTTCCGGAGTCACCTAGTGCAG” was tested, and the binding signal was 8260 fluorescence intensity (a.u.).
“AGGAGGGGAGGCGCGGCGGAGGAGAAGAGGTGGGGATGGACGGAGTCACCTAGTGCAG” was tested, and the binding signal was 10000 fluorescence intensity (a.u.).
“CTCCCTCCGTTTCTAAATATTTGATACCGTTGACTTTTTACGGAGTCACCTAGTGCAG” was tested, and the binding signal was 22300 fluorescence intensity (a.u.).
“GTGGTGGTGGTGGTGGTGGTGGTGGTGGTGCACGGCCATGCGGAGTCACCTAGTGCAG” was tested, and the binding signal was 16400 fluorescence intensity (a.u.).
For “TTGGTGACTAAGCAGCTAGCTCATATTCCGTTTCAGCTTCCGGAGTCACCTAGTGCAG”, the binding signal was 9770 fluorescence intensity (a.u.).
In the case of “GACCTAGCTCTGCCCTTTCTTTCTGAAATAAATAATGCATCGGAGTCACCTAGTGCAG”, the binding signal was 8960 fluorescence intensity (a.u.).
For “AGTTCTTGGAGTCACATGGTTGGTGGTGGTGTGGGCAGTTCGGAGTCACCTAGTGCAG”, the binding signal was 14200 fluorescence intensity (a.u.).
“CAGCTATCGTTATTCTGAAGATCCACCAAGCACAATCTTACGGAGTCACCTAGTGCAG” was tested, and the binding signal was 8280 fluorescence intensity (a.u.).
For “GTAGTTTTGTGAAATTTACTTTTTTTTTTTTTTTTGATAACGGAGTCACCTAGTGCAG”, the binding signal was 9770 fluorescence intensity (a.u.).
With “AAACTGTTCTCCTCCACTTGCCTATCTTATCCTCTCTTATCGGAGTCACCTAGTGCAG” the binding signal was 8930 fluorescence intensity (a.u.).
In the case of “GGACTGCTCCACCATTTTTAGTCCCGGTTGGTAATACCAACGGAGTCACCTAGTGCAG”, the binding signal was 8570 fluorescence intensity (a.u.).
With “CTGCTCTTTCTTCTCTCTGCATTCCATTTCATTACTGCCTCGGAGTCACCTAGTGCAG” the binding signal was 11000 fluorescence intensity (a.u.).
With “TTTTTTAATAGATGACGCCGTTGACCTTTTCTCACATGTTCGGAGTCACCTAGTGCAG” the binding signal was 15100 fluorescence intensity (a.u.).
With “GATTGAGGGGAATGTTCCATGTTTTGTTGAACTCTTTTCCCGGAGTCACCTAGTGCAG” the binding signal was 9320 fluorescence intensity (a.u.).
With “CCTCGCTCCGTCGCTCACAACCCGTCTCCTGCTCGATCCGCGGAGTCACCTAGTGCAG” the binding signal was 9140 fluorescence intensity (a.u.).
In the case of “TCCTGTGCCTCTCTCATGGTGTGGGTGTCTGTGTCTTTGACGGAGTCACCTAGTGCAG”, the binding signal was 9040 fluorescence intensity (a.u.).
For “TTAGATGTGGCCAGTTTTGATTTCTAGCTTATAGGATCGTCGGAGTCACCTAGTGCAG”, the binding signal was 9000 fluorescence intensity (a.u.).
For “AATGTTATTACTATGCCTGGAACGTCACTTATGTATGTCTCGGAGTCACCTAGTGCAG”, the binding signal was 10500 fluorescence intensity (a.u.).
For “ACCTAGTACGTATACACCTCAATCCATTATAAATAGCAACCGGAGTCACCTAGTGCAG”, the binding signal was 8280 fluorescence intensity (a.u.).
In the case of “CAGCAGTGTGTGTAAGAGGAGAGAGAAGCAGTGCCCTTTACGGAGTCACCTAGTGCAG”, the binding signal was 8530 fluorescence intensity (a.u.).
In the case of “TAGTTTTGTTTAATTCCTGTCTCGGGTTTGGTTGGTTGCTCGGAGTCACCTAGTGCAG”, the binding signal was 19100 fluorescence intensity (a.u.).
In the case of “GTCGCGCCTGACGCCGCCGTTGCGCCTGCCACCGCCTGTCCGGAGTCACCTAGTGCAG”, the binding signal was 8220 fluorescence intensity (a.u.).
In the case of “TGACTTTTTAGCACATGTTTGACTGTTCGTCTTATTCAAACGGAGTCACCTAGTGCAG”, the binding signal was 10200 fluorescence intensity (a.u.).
With “GGTTGCGTTGTTGCGGGCGTTGTTGCGGGCGGGCGGTCAGCGGAGTCACCTAGTGCAG” the binding signal was 16600 fluorescence intensity (a.u.).

— publication PMC7819943, “Rice protein-binding microarrays: a tool to detect cis-acting elements near promoter regions in rice”
